{"source": "the supplement of paper PMC6279402", "note": "Structures can show the parent of a compound that is named as a salt. ± gives the standard deviation of the averaged measurements."}
{"test_system": "A549", "assay": "relative viability (normalised to negative control = 1, bortezomib = 0) (fraction); higher = less cytotoxic", "details": "inflammatory serum-free RHB-A with cytokines + LPS; 5 d + 24 h CellTiter-Blue; compound 30 nM; GSK126 pretreatment: none (vehicle)"}
{"compound": "Cc1cccc(-c2[nH]c(C(C)(C)C)nc2-c2ccc3nccnc3c2)n1", "relative viability": "0.828 ± 0.086"}
{"compound": "CC(C)c1cnn2c(NCc3ccccc3)cc(NCCCCCCN)nc12", "note": "[BS-181 hydrochloride]", "relative viability": "0.821 ± 0.11"}
{"compound": "CCc1c2c(nc3ccc(OC(=O)N4CCC(N5CCCCC5)CC4)cc13)-c1cc3c(c(=O)n1C2)COC(=O)[C@]3(O)CC", "note": "[Irinotecan HCl; Irinotecan hydrochloride]", "relative viability": "0.895 ± 0.018"}
{"compound": "CN1CCN(CCOc2cc(OC3CCOCC3)c3c(Nc4c(Cl)ccc5c4OCO5)ncnc3c2)CC1", "note": "[AZD0530(Saracatinib)]", "relative viability": "0.827 ± 0.071"}
{"compound": "Cc1cc(C(C)Nc2ccccc2)c2nc(N3CCOCC3)cc(=O)n2c1", "note": "(stereo unspecified)", "relative viability": "0.782 ± 0.067"}
{"compound": "OCCn1cc(-c2ccc3c(c2)CC/C3=N\\O)c(-c2ccncc2)n1", "relative viability": "0.989 ± 0.093"}
{"compound": "CCN(CCO)CCCOc1ccc2c(Nc3cc(CC(=O)Nc4cccc(F)c4)[nH]n3)ncnc2c1", "note": "[AZD1152-HQPA(Barasertib)]", "relative viability": "0.714 ± 0.031"}
{"compound": "COc1ccc(S(=O)(=O)N(C(C)=O)c2ccccc2/C=C/c2cc[n+]([O-])cc2)cc1", "relative viability": "0.914 ± 0.033"}
{"compound": "C#Cc1cccc(Nc2ncnc3cc(OCCOC)c(OCCOC)cc23)c1", "relative viability": "0.823 ± 0.12"}
{"compound": "CCCNC(=O)Nc1ccc(Oc2ncnc3cc(OC)c(OC)cc23)cc1Cl", "relative viability": "0.752 ± 0.01"}
{"compound": "CC(C)C[C@H](NC(=O)[C@H](CCc1ccccc1)NC(=O)CN1CCOCC1)C(=O)N[C@@H](Cc1ccccc1)C(=O)N[C@@H](CC(C)C)C(=O)[C@@]1(C)CO1", "note": "[Carfilzomib]", "relative viability": "0.0294 ± 0.0064"}
{"compound": "CNNCc1ccc(C(=O)NC(C)C)cc1", "note": "[Procarbazine hydrochloride; Procarbazine]", "relative viability": "0.915 ± 0.14"}
{"compound": "COC(=O)Nc1ccc(-c2nc(N3CCOCC3)c3cnn(C4CCN(C(=O)OC)CC4)c3n2)cc1", "relative viability": "0.715 ± 0.019"}
{"compound": "Cn1c(Nc2ccc(C(F)(F)F)cc2)nc2cc(Oc3ccnc(-c4ncc(C(F)(F)F)[nH]4)c3)ccc21", "relative viability": "0.699 ± 0.17"}
{"compound": "COc1cc(N2CCC(N3CCN(C)CC3)CC2)ccc1Nc1ncc(Cl)c(Nc2ccccc2S(=O)(=O)C(C)C)n1", "relative viability": "0.605 ± 0.022"}
{"compound": "O=C1CCC(N2C(=O)c3ccccc3C2=O)C(=O)N1", "note": "(stereo unspecified)", "relative viability": "0.862 ± 0.13"}
{"compound": "Cc1ccc([N+](=O)[O-])cc1S(=O)(=O)N(C)/N=C/c1cnc2ccc(Br)cn12", "note": "[PIK-75 Hydrochloride]", "relative viability": "0.101 ± 0.062"}
{"compound": "CS(=O)(=O)N1CCN(Cc2cc3nc(-c4cccc5[nH]ncc45)nc(N4CCOCC4)c3s2)CC1", "relative viability": "0.719 ± 0.062"}
{"compound": "Cn1cnc2c(F)c(Nc3ccc(Br)cc3Cl)c(C(=O)NOCCO)cc21", "note": "[AZD6244(Selumetinib)]", "relative viability": "0.592 ± 0.045"}
{"compound": "O=C1NC(=O)/C(=C\\c2ccc3nccnc3c2)S1", "relative viability": "0.854 ± 0.032"}
{"compound": "C=CC(=O)Nc1cccc(Sc2nc(Nc3ccc(N4CCN(C)CC4)cc3)ncc2Cl)c1", "relative viability": "0.815 ± 0.085"}
{"compound": "Cc1ccc(C(=O)Nc2cccc(C(F)(F)F)c2)cc1Nc1nc(-c2cccnc2)nc2c1cnn2C", "relative viability": "0.959 ± 0.17"}
{"compound": "CC(=O)Nc1cccc(-n2c(=O)n(C3CC3)c(=O)c3c(Nc4ccc(I)cc4F)n(C)c(=O)c(C)c32)c1", "relative viability": "0.171 ± 0.011"}
{"compound": "C[C@@H]1CN(CC(=O)Nc2ccc3c(c2)Cc2cccc(-c4cc(=O)cc(N5CCOCC5)o4)c2S3)C[C@H](C)O1", "relative viability": "0.857 ± 0.089"}
{"test_system": "A549", "assay": "relative viability (normalised to negative control = 1, bortezomib = 0) (fraction); higher = less cytotoxic", "details": "inflammatory serum-free RHB-A with cytokines + LPS; 5 d + 24 h CellTiter-Blue; compound 300 nM; GSK126 pretreatment: 5 uM GSK126"}
{"compound": "CNC(=O)c1cc(Oc2ccc(NC(=O)Nc3cc(C(C)(C)C)nn3-c3ccc4ncccc4c3)c(F)c2)ccn1", "note": "[DCC-2036 (Rebastinib)]", "relative viability": "1.48 ± 0.067"}
{"compound": "Cn1cc(-c2ccc3nnc(C(F)(F)c4ccc5ncccc5c4)n3n2)cn1", "relative viability": "1.001 ± 0.009"}
{"compound": "CC1(COc2ccc3c(c2)ncn3-c2ccc3cccc(N4CCC(N)CC4)c3n2)COC1", "relative viability": "1.3 ± 0.087"}
{"compound": "CC(C)(C)c1cc(NC(=O)Nc2ccc(-c3cn4c(n3)sc3cc(OCCN5CCOCC5)ccc34)cc2)no1", "relative viability": "1.05 ± 0.087"}
{"compound": "Cc1[nH]nc2ccc(-c3cncc(OC[C@@H](N)Cc4ccccc4)c3)cc12", "relative viability": "0.17 ± 0.011"}
{"compound": "CN(C)Cc1cccc(N=C(c2ccccc2)c2c(O)[nH]c3cc(C(N)=O)ccc23)c1", "relative viability": "1.08 ± 0.2"}
{"compound": "CC(C)n1nc(-c2cc3cc(O)ccc3[nH]2)c2c(N)ncnc21", "relative viability": "0.37 ± 0.014"}
{"compound": "C[C@]12CC[C@@H]3c4ccc(O)cc4C[C@@H](CCCCCCCCC[S+]([O-])CCCC(F)(F)C(F)(F)F)[C@H]3[C@@H]1CC[C@@H]2O", "note": "(stereo partly specified) [Fulvestrant]", "relative viability": "0.85 ± 0.065"}
{"compound": "N#CC(=C(/N)Sc1ccccc1N)/C(C#N)=C(/N)Sc1ccccc1N", "relative viability": "0.61 ± 0.084"}
{"compound": "CN(C)C/C=C/C(=O)Nc1cc2c(Nc3ccc(F)c(Cl)c3)ncnc2cc1O[C@H]1CCOC1", "note": "[BIBW2992; BIBW2992(Tovok)]", "relative viability": "0.281 ± 0.036"}
{"compound": "Cc1cc(Nc2nc(N[C@@H](C)c3ncc(F)cn3)ncc2Cl)[nH]n1", "relative viability": "1.15 ± 0.076"}
{"compound": "Nc1ncnc2c1c(-c1cnc3[nH]ccc3c1)nn2C1CCCC1", "relative viability": "0.494 ± 0.039"}
{"compound": "CC[C@H](CO)Nc1nc(NCc2ccccc2)c2ncn(C(C)C)c2n1", "note": "[ROSCOVITINE; Roscovitine(CYC202); Roscovitine]", "relative viability": "0.963 ± 0.063"}
{"compound": "Cc1cccc(-c2[nH]c(C(C)(C)C)nc2-c2ccc3nccnc3c2)n1", "relative viability": "0.799 ± 0.036"}
{"compound": "CC(C)c1cnn2c(NCc3ccccc3)cc(NCCCCCCN)nc12", "note": "[BS-181 hydrochloride]", "relative viability": "0.853 ± 0.063"}
{"compound": "CCc1c2c(nc3ccc(OC(=O)N4CCC(N5CCCCC5)CC4)cc13)-c1cc3c(c(=O)n1C2)COC(=O)[C@]3(O)CC", "note": "[Irinotecan HCl; Irinotecan hydrochloride]", "relative viability": "0.931 ± 0.037"}
{"compound": "CN1CCN(CCOc2cc(OC3CCOCC3)c3c(Nc4c(Cl)ccc5c4OCO5)ncnc3c2)CC1", "note": "[AZD0530(Saracatinib)]", "relative viability": "0.746 ± 0.057"}
{"compound": "Cc1cc(C(C)Nc2ccccc2)c2nc(N3CCOCC3)cc(=O)n2c1", "note": "(stereo unspecified)", "relative viability": "0.737 ± 0.093"}
{"compound": "OCCn1cc(-c2ccc3c(c2)CC/C3=N\\O)c(-c2ccncc2)n1", "relative viability": "1.03 ± 0.21"}
{"compound": "CCN(CCO)CCCOc1ccc2c(Nc3cc(CC(=O)Nc4cccc(F)c4)[nH]n3)ncnc2c1", "note": "[AZD1152-HQPA(Barasertib)]", "relative viability": "0.813 ± 0.13"}
{"compound": "COc1ccc(S(=O)(=O)N(C(C)=O)c2ccccc2/C=C/c2cc[n+]([O-])cc2)cc1", "relative viability": "0.663 ± 0.032"}
{"compound": "C#Cc1cccc(Nc2ncnc3cc(OCCOC)c(OCCOC)cc23)c1", "relative viability": "0.448 ± 0.041"}
{"compound": "CCCNC(=O)Nc1ccc(Oc2ncnc3cc(OC)c(OC)cc23)cc1Cl", "relative viability": "0.775 ± 0.19"}
{"compound": "CC(C)C[C@H](NC(=O)[C@H](CCc1ccccc1)NC(=O)CN1CCOCC1)C(=O)N[C@@H](Cc1ccccc1)C(=O)N[C@@H](CC(C)C)C(=O)[C@@]1(C)CO1", "note": "[Carfilzomib]", "relative viability": "-0.00389 ± 0.00043"}
{"compound": "CNNCc1ccc(C(=O)NC(C)C)cc1", "note": "[Procarbazine hydrochloride; Procarbazine]", "relative viability": "0.997 ± 0.12"}
{"compound": "COC(=O)Nc1ccc(-c2nc(N3CCOCC3)c3cnn(C4CCN(C(=O)OC)CC4)c3n2)cc1", "relative viability": "0.489 ± 0.036"}
{"compound": "Cn1c(Nc2ccc(C(F)(F)F)cc2)nc2cc(Oc3ccnc(-c4ncc(C(F)(F)F)[nH]4)c3)ccc21", "relative viability": "0.427 ± 0.11"}
{"compound": "COc1cc(N2CCC(N3CCN(C)CC3)CC2)ccc1Nc1ncc(Cl)c(Nc2ccccc2S(=O)(=O)C(C)C)n1", "relative viability": "0.211 ± 0.019"}
{"compound": "O=C1CCC(N2C(=O)c3ccccc3C2=O)C(=O)N1", "note": "(stereo unspecified)", "relative viability": "0.865 ± 0.06"}
{"compound": "Cc1ccc([N+](=O)[O-])cc1S(=O)(=O)N(C)/N=C/c1cnc2ccc(Br)cn12", "note": "[PIK-75 Hydrochloride]", "relative viability": "-0.00172 ± 0.0047"}
{"compound": "CS(=O)(=O)N1CCN(Cc2cc3nc(-c4cccc5[nH]ncc45)nc(N4CCOCC4)c3s2)CC1", "relative viability": "0.339 ± 0.066"}
{"compound": "Cn1cnc2c(F)c(Nc3ccc(Br)cc3Cl)c(C(=O)NOCCO)cc21", "note": "[AZD6244(Selumetinib)]", "relative viability": "0.203 ± 0.028"}
{"compound": "O=C1NC(=O)/C(=C\\c2ccc3nccnc3c2)S1", "relative viability": "0.915 ± 0.14"}
{"compound": "C=CC(=O)Nc1cccc(Sc2nc(Nc3ccc(N4CCN(C)CC4)cc3)ncc2Cl)c1", "relative viability": "0.475 ± 0.1"}
{"compound": "Cc1ccc(C(=O)Nc2cccc(C(F)(F)F)c2)cc1Nc1nc(-c2cccnc2)nc2c1cnn2C", "relative viability": "1.01 ± 0.13"}
{"compound": "CC(=O)Nc1cccc(-n2c(=O)n(C3CC3)c(=O)c3c(Nc4ccc(I)cc4F)n(C)c(=O)c(C)c32)c1", "relative viability": "0.0602 ± 0.013"}
{"compound": "C[C@@H]1CN(CC(=O)Nc2ccc3c(c2)Cc2cccc(-c4cc(=O)cc(N5CCOCC5)o4)c2S3)C[C@H](C)O1", "relative viability": "0.907 ± 0.043"}
